About 3,300 (8.5%) of roughly 39,000 compounds were called active. The entries come from a sample that favours actives as a whole.

In this assay the test system is HepG2. Put plainly: cytotoxicity call (relative viability < 0.9). The settings on record: 10 µM.
As to `CO[C@H]1CN(C)C(=O)c2cc(NS(=O)(=O)c3cn(C)cn3)ccc2OC[C@@H](C)N(CCC(F)(F)F)C[C@@H]1C`, the cytotoxicity call was “inactive”.

For `C[C@@H]1CCCCO[C@H](CN(C)S(=O)(=O)c2cccs2)[C@H](C)CN([C@@H](C)CO)C(=O)c2cc(NS(=O)(=O)c3cn(C)cn3)ccc2O1`, the cytotoxicity call is “inactive”.

With `O=C1O[C@@H](c2ccccc2)[C@@H](c2ccccc2)N2[C@@H](c3ccc(OCCO)cc3)[C@]3(C(=O)Nc4ccc(C#CC5=CCCCC5)cc43)[C@@H](C(=O)N3CCCCCCC3)[C@H]12`, the cytotoxicity call is “active”.

With `OC[C@@H](O)[C@@H](O)CO`, the cytotoxicity call was “inactive”.

On to `CC(Cc1ccc(O)c(O)c1)C(C)Cc1ccc(O)c(O)c1` (stereo unspecified), for which the cytotoxicity call is “inactive”.

Turning to `CCCNC(=O)N(C)C[C@@H]1Oc2cc(-c3ccc(C)cc3)ccc2S(=O)(=O)N([C@H](C)CO)C[C@@H]1C`, the cytotoxicity call is “inactive”.

Take `C[C@@H]1CCCCO[C@@H](CN(C)Cc2ccccc2)[C@H](C)CN([C@H](C)CO)C(=O)c2cc(NC(=O)Nc3ccc(C(F)(F)F)cc3)ccc2O1`: the cytotoxicity call is “active”.

For the compound `CO[C@@H]1CN(C)C(=O)c2ccc(NC(=O)Nc3ccccc3)cc2OC[C@H](C)N(C(=O)CN(C)C)C[C@@H]1C`, the cytotoxicity call was “inactive”.

For `Cl.O=C(c1ccc(OCCN2CCCCC2)cc1)c1c(-c2ccc(O)cc2)sc2cc(O)ccc12`, the cytotoxicity call was “active”.

On to `CCC(=O)NCCC1CCc2ccc3c(c21)CCO3` (stereo unspecified), for which the cytotoxicity call was “active”.

Consider `O=C(C[C@@H]1C[C@H]2c3cc(NC(=O)C4CCOCC4)ccc3O[C@H]2[C@H](CO)O1)NCc1ccc(Cl)cc1`, for which the cytotoxicity call is “inactive”.

On to `N=C(N)Nc1nc(=O)c2ccccc2s1`, for which the cytotoxicity call was “inactive”.

Turning to `C[C@H](O)C#Cc1ccc2c(c1)O[C@H](CN(C)C)[C@H](C)CN([C@H](C)CO)S2(=O)=O`, the cytotoxicity call was “inactive”.

Consider `C[C@H]1CN([C@@H](C)CO)C(=O)c2cccc(NC(=O)c3ccc(-c4nccs4)cc3)c2O[C@@H]1CN(C)S(=O)(=O)c1cn(C)cn1`, for which the cytotoxicity call was “inactive”.

For `C[C@H]1CN([C@@H](C)CO)C(=O)c2cc(NC(=O)Cc3cn(C)c4ccccc34)ccc2O[C@H]1CN(C)C(=O)Nc1ccc(C(F)(F)F)cc1`, the cytotoxicity call is “inactive”.

The record behind these values is the antibiotic and cytotoxicity screens of Wong et al. (2023).
